# Experimental data taken from the supplement of paper PMC10981050.
# Values joined by “and” are separate entries in the source; they are usually repeats but may differ in a detail not shown here. Equal values may be shown once. Where a name gives a salt, the structure may show the parent alone.
# Experiments:
# Assay in all cases: cell viability relative to vehicle control; higher = less cytotoxic
# Conditions in all cases: 10 µM
# K562 = system: K562
# Procedure, shortened: (§1)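 CRISPR-edited mutant clones and isogenic wild-type clones from four leukaemia lines were screened against Selleck bioactive, kinase and epigenetic probe libraries, with identity-inconsistent compounds excluded. Each compound was acoustically dispensed at a single 10 µM dose into 384-well plates holding 2000 cells in 50 µL medium per well. After 48 h the supernatant was removed and CellTiter-Glo luminescence was read. Viability was expressed as percent of the on-plate vehicle control and analysed in Genedata Screener.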
# MARIMO = system: MARIMO
# Procedure, shortened: as §1
# MOLM14 = system: MOLM14
# Procedure, shortened: as §1
# OCI-AML2 = system: OCI-AML2
# Procedure, shortened: as §1
Structure (SMILES),cell viability (K562; SRSF2 genotype: SRSF2 P95H/wt),cell viability (K562; SRSF2 genotype: SRSF2 wt/wt) [%],cell viability (MARIMO; SRSF2 genotype: SRSF2 P95H/wt) [%],cell viability (MARIMO; SRSF2 genotype: SRSF2 wt/wt) [%],cell viability (MOLM14; SRSF2 genotype: SRSF2 P95H/wt) [%],cell viability (MOLM14; SRSF2 genotype: SRSF2 wt/wt) [%],cell viability (OCI-AML2; SRSF2 genotype: P95H/wt) [%],cell viability (OCI-AML2; SRSF2 genotype: wt/wt) [%]
O=C(Nc1c(Cl)cncc1Cl)c1ccc(OC(F)F)c(OCC2CC2)c1 [Roflumilast (Daxas)],96.8% and 106%,105,116,114,105,109,103,96
Cc1c(Cc2ccc3ccccc3n2)c2cc(F)ccc2n1CC(=O)O,102% and 99.7%,98.8,97.5,108,98.5,103,90.4,107
CCS(=O)(=O)Nc1ccc(Oc2ccc(F)cc2F)c(-c2cn(C)c(=O)c3[nH]ccc23)c1 [ABBV-075 (Mivebresib)],20.9% and 13.8%,33.2,7.17,9.37,1.9,1.8,7.64,13.5
OCCOCCN1CCN(Cc2cccc(Oc3ccccc3)c2)CC1,97.6% and 99.2%,94,90,99.3,94.5,99.8,84,93.8
O=C(c1cn(Cc2cncn2Cc2ccc(Br)cc2)cc1-c1cccc2ccccc12)N1CCOCC1,48.4% and 62.4%,47.2,34.1,36.4,35.1,39.1,25.7,32.2
COc1cc2c(cc1OC(C)C)[C@H](c1ccc(Cl)cc1)N(c1ccc(N(C)C[C@H]3CC[C@H](N4CCN(C)C(=O)C4)CC3)cc1)C(=O)C2,68.8% and 72.1%,68.4,67.8,71.8,0.15,0.13,0.22,2.94
CC1(C)OC(=O)C=C[C@]2(C)[C@H]3CC[C@@]4(C)[C@H](c5ccoc5)OC(=O)[C@H]5O[C@]54[C@]3(C)C(=O)C[C@@H]12 [Obacunone],103% and 98.1%,95.4,92.7,95.5,97.4,102,91.1,93.6
Cc1cccc(Nc2ccccc2C(=O)O)c1C [Mefenamic Acid],98.6% and 99.4%,96.4,103,92.8,94.5,98.5,106,101
O=Cc1ccc(CO)o1 [5-Hydroxymethylfurfural],91.8% and 86.8%,84,85,95.1,86.9,91.3,85.6,92.7
CC(C)C[C@@H](C=O)NC(=O)[C@H](CC(C)C)NC(=O)[C@H](CC(C)C)NC(=O)OCc1ccccc1,1.82% and 1.99%,1.37,0.54,1.13,0.49,0.53,0.36,0.41
CCCC(=O)OCOC(=O)C1=C(C)NC(C)=C(C(=O)OC)C1c1cccc(Cl)c1Cl (centres undefined) [Clevidipine Butyrate],102% and 105%,104,100,107,104,109,107,108
CC(C)=CCc1cc2c(cc1O)O[C@H](c1ccc(O)cc1)CC2=O [Bavachin],95.2% and 87.3%,100,96.5,99.5,111,109,101,114
COc1cc2nc(N3CCN(C(=O)c4ccco4)CC3)nc(N)c2cc1OC [Prazosin HCl],99.9% and 102%,102,96.8,103,101,97,102,95.6
COc1cc2ncnc(Nc3cccc(Cl)c3F)c2cc1OC(=O)N1CCN(C)C[C@H]1C,84.8% and 93.4%,101,104,106,77.9,87.3,89.8,75.7
CC1(C)CCC2(C(=O)O)C(O)CC3(C)C(=CCC4C5(C)CC(O)C(O)C(C)(CO)C5CCC43C)C2C1 (centres undefined) [Polygalacic acid],103% and 102%,103,101,98.5,109,100,104,94.9
CCC(=O)OCC(=O)[C@@]1(OC(=O)CC)[C@@H](C)C[C@H]2[C@@H]3CCC4=CC(=O)C=C[C@]4(C)[C@@]3(F)[C@@H](O)C[C@@]21C [Betamethasone Dipropionate (Diprolene)],96.7% and 103%,98.8,106,109,94.5,96,113,120
CC(Oc1cc(-c2cnn(C3CCNCC3)c2)cnc1N)c1c(Cl)ccc(F)c1Cl [(S)-crizotinib],85.7% and 81%,74.8,84.4,92,78.2,86.2,88.8,75.3
C[C@@H]1Cc2c([nH]c3ccccc23)[C@@H](c2c(F)cc(/C=C/C(=O)O)cc2F)N1CC(C)(C)F,106% and 105%,108,107,104,101,97.4,117,107
